Inconclusive results are not listed. Active and inactive are the calls of the source. The call rests on the fitted dose curve; in most records, active means well fitted inhibition curve with a large enough effect; inconclusive means small, poorly fitted or top-dose-only effect; inactive means flat fitted curve, though single readings scatter. Peptide text beside a SMILES is read from it.

Test system in the first assay: not listed separately
The assay is described as follows: qHTS Assay for Lipid Storage Modulators (AID 1519). The note with it: Drosophila S3 cells, BODIPY lipid droplet/cell ratio, laser cytometry; measured here: lipid channel max response; cells loaded with oleic acid. Put shortly:
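Cells seeded at 5,000 per well were treated with compounds over a concentration series and loaded with oleic acid (400 uM, as added). Lipid droplet fluorescence (488 nm excitation, 500-530 nm channel) was read by laser-scanning cytometry and normalized to 20 uM Triacsin C.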
Background: qHTS replaces the single test concentration by a dilution series.
Turning to `CCOc1ccc(C(=O)c2ccc(O)c(O)c2O)cc1`, the max response was -2.36%.
As to `CC(C)CC(NC(=O)CN)C(=O)NC(Cc1ccccc1)C(=O)O` (stereo not drawn) (H-Gly-Leu-Phe-OH; configuration not given here), the max response turned out to be 11.6%.
On the same count and under the same terms, next, `CC(=O)Oc1ccc2c(c1)CCC1C2CC[C@]2(C)C(=O)CCC12` (stereo partly specified): -17.8%; `O=C(O)c1ccc2c(c1)OCO2`: 22.7%.
On to `CC(=O)OC1CC[C@@]2(C)C3=CC(=O)[C@]4(C)C(CC5OC6(OCC(C)CC6Br)C(C)C54)C3CC[C@H]2C1` (stereo partly specified), for which the max response is -20.5%.
As for `CC(=O)OC1CC[C@@]2(C)C(CC[C@@]3(C)C2CC=C2C4CC(C)(C)CC[C@]4(C(=O)O)CC[C@@]23C)C1(C)C` (stereo partly specified), the max response came out at 29%.
Take `CC(=O)O[C@@]1(C(C)=O)CCC2C3C=C(Cl)C4=CC(=O)C5CC5[C@@]4(C)C3CC[C@]21C` (stereo partly specified): the max response turned out to be 0.864%.
Still for that read-out and setting: the same measure for `CC1CC[C@@]2(OC1)OC1CC3C4CC[C@H]5CC(O)CC[C@@]5(C)C4CC[C@]3(C)C1C2C` (stereo partly specified): 29.7%; for `COc1ccc(-c2coc3c(OC)c(OC)cc(OC)c3c2=O)cc1`: 29.7%; for `O=c1[nH]cnc2c1nc(Cl)n2C1OC(CO)C(O)C1O` (stereo unspecified): 10.4%.

For a further assay, the target named is Ubiquitin carboxyl-terminal hydrolase 1 (Homo sapiens) (UniProt O94782). The assay is described as follows: Inhibitors of USP1/UAF1: Pilot qHTS (AID 504865).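 Further: rhodamine fluorescence freed from ubiquitin-rhodamine substrate followed over time; top concentration of the series differs between compounds; on the % scale 0 is the no-effect control and ±100 the full control effect; nearly all actives have a fitted effect of over 35% in size.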 The note with it: purified USP1/UAF1, Ub-rhodamine cleavage fluorescence; series mostly up to 114 µM; activity change, negative = inhibition: at the top concentration. In a few lines: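 1nM USP1/UAF1 + cpd, 15 min RT; start w/ Ub-Rho 150nM final; kinetic FL 480/540 nm, 6 reads q60 s. Buffer 50mM HEPES pH 7.8, 0.5mM EDTA, 1mM TCEP, 0.01% Tween-20, 0.1 mg/ml BSA.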
Ubiquitin carboxyl-terminal hydrolase 1 (Homo sapiens), sequence (O94782 whole entry, looked up): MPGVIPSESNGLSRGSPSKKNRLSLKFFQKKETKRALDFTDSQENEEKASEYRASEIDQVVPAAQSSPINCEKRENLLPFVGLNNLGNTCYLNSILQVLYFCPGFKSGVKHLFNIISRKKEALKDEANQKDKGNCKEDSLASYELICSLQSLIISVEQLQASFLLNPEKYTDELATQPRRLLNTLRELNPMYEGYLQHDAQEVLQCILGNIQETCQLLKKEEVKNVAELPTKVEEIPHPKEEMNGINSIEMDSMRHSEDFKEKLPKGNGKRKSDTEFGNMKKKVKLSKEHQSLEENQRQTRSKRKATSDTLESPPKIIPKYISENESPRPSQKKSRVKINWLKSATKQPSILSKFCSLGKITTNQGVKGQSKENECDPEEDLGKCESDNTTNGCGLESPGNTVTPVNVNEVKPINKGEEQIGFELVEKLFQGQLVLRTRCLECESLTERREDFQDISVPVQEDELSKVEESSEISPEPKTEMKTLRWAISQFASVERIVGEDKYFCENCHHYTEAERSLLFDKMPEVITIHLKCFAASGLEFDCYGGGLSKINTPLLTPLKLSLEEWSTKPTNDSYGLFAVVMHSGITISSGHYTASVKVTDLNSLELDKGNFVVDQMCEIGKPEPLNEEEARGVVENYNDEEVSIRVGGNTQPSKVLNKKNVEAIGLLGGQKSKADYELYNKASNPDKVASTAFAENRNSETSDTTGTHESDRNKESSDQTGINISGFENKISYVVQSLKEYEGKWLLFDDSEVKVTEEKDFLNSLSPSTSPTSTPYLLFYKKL
Take `CC(C)C1COc2cc3oc(=O)ccc3cc2O1` (stereo unspecified): the “activity change, negative = inhibition” value was -0.214% (inactive).
Same read-out and setting: next, `NC(N)=NCCCC(NC(=O)C(N)Cc1ccc(O)cc1)C(=O)O` (stereo unspecified): -4.81% (inactive).
Consider `CC1CC[C@@]2(OC1)OC1CC3C4CC[C@@H]5CC(O)CC[C@@]5(C)C4CC[C@]3(C)C1C2C` (stereo partly specified), for which the “activity change, negative = inhibition” value was -3.97% (inactive).
Take `COc1c2ccccc2nc2occc12`: the “activity change, negative = inhibition” value was -10.5% (inactive).
Take `COc1ccc2c(=O)c(CC(=O)O)coc2c1`: the “activity change, negative = inhibition” value is -2.3% (inactive).
On to `CC1(C)OC2C(CO)OC(n3cnc4c(=O)[nH]cnc43)C2O1` (stereo unspecified), for which the “activity change, negative = inhibition” value is -8.4% (inactive).
On the same count and under the same terms, next, `CCOC(=O)CCCCCCCCCCCCC1C=CCC1` (stereo unspecified): -10.2% (inactive); `OCc1ccccc1O[C@H]1OC(CO)C(O)C(O)C1O` (stereo partly specified): -11% (inactive).
On the same count and under the same terms, next, `COc1ccc(/C=C/c2cc(O)cc(O[C@H]3OC(CO)C(O)C(O)C3O)c2)cc1` (stereo partly specified): -7.27% (inactive); `COc1c(O)cccc1O`: -10.2% (inactive).
On the same count and under the same terms, the same measure for `Nc1ncnc2[nH]c(=O)[nH]c12`: -7.53% (inactive).
Regarding `NCC1CCCCC1CC(=O)O` (stereo unspecified), the “activity change, negative = inhibition” value is 0.0571% (inactive).
On the same count and under the same terms, next, `C#CCCCCCCCCCCCC(=O)CC(O)COC(C)=O` (stereo unspecified): -9.46% (inactive); `CCN1CCN(C(=O)NC(C(=O)NC2C(=O)N3C2SC(C)(C)C3C(=O)O)c2ccccc2)C(=O)C1=O` (stereo unspecified): -5.55% (inactive).
On the same count and under the same terms, the same measure for `CC(=O)N1CCCC1C(=O)O` (stereo unspecified): 0.742% (inactive); for `COc1c(O)cc2c(c1O)C1OC(CO)C(O)[C@H](O)[C@H]1OC2=O` (stereo partly specified): -0.239% (inactive).
Same read-out and setting: next, `CC(C)CCCC(C)C1CCC2C3CC[C@H]4CC(=O)CC[C@@]4(C)C3CC[C@@]12C` (stereo partly specified): -0.105% (inactive).
Consider `COc1cc(/C=C/C(=O)O)cc(OC)c1OC`, for which the “activity change, negative = inhibition” value is 0.0748% (inactive).
Consider `CC(=O)NC(CC(=O)O)C(=O)NC(CCC(=O)O)C(=O)O` (stereo not drawn) (Ac-Asp-Glu-OH; configuration not given here), for which the “activity change, negative = inhibition” value is -9.25% (inactive).
Turning to `CC1(C)OC2C[C@](O)(C(N)=O)C[C@H](O)[C@H]2O1` (stereo partly specified), the “activity change, negative = inhibition” value was -6.61% (inactive).
Still for that read-out and setting: next, `O=c1[nH]c(Cl)nc2c1ncn2C1OC(CO)C(O)C1O` (stereo unspecified): -10.8% (inactive).
In the case of `Nc1nc2c(ncn2C2OC(CO)CC2O)c(=O)[nH]1` (stereo unspecified), the “activity change, negative = inhibition” value is -8.11% (inactive).
The same measure, in the same setting: next, `CS(=O)(=O)c1ccc(C(O)C(CO)NC(=O)C(Cl)Cl)cc1` (stereo unspecified): -7.31% (inactive); `CC1(C)CC2C1CC[C@]1(C)CCC3C(C(=O)O)CC(=O)O[C@]32C1` (stereo partly specified): -15.7% (inactive); `CC(=O)Oc1ccc2c(c1OC(C)=O)OCC1(O)Cc3c(cc(OC(C)=O)c(OC(C)=O)c3OC(C)=O)C21` (stereo unspecified): -6.38% (inactive).
Turning to `CC1=CC2C(C(C)C)CCC(C)(O)C2CC1` (stereo unspecified), the “activity change, negative = inhibition” value was -9.18% (inactive).
On to `O=C(/C=C/C(=O)Oc1ccccc1C(=O)O)Oc1ccccc1C(=O)O`, for which the “activity change, negative = inhibition” value was -1.29% (inactive).
On the same count and under the same terms, the same measure for `COc1ccc(-c2oc3c(CC=C(C)C)c(O[C@H]4OC(CO)C(O)C(O)C4O)cc(O)c3c(=O)c2O[C@@H]2OC(C)C(O)C(O)C2O)cc1` (stereo partly specified): -9.85% (inactive); for `C=C1CCC(O)C/C1=C/C=C1\CCC[C@@]2(C)C(C(C)/C=C/C(C)C(C)C)CC[C@@H]12` (stereo partly specified): -14.5% (inactive); for `CC1O[C@@H](Oc2c(-c3ccc(O)c(O)c3)oc3cc(O)cc(O)c3c2=O)C(O)C(O)C1O` (stereo partly specified): -10.4% (inactive).
On the same count and under the same terms, the same measure for `CCOc1ccc(C(=O)c2ccc(O)c(O)c2O)cc1`: -12.2% (inactive); for `CC(C)CC(NC(=O)CN)C(=O)NC(Cc1ccccc1)C(=O)O` (stereo not drawn) (H-Gly-Leu-Phe-OH; configuration not given here): -3.97% (inactive); for `CC(=O)Oc1ccc2c(c1)CCC1C2CC[C@]2(C)C(=O)CCC12` (stereo partly specified): -13.3% (inactive).
Take `O=C(O)c1ccc2c(c1)OCO2`: the “activity change, negative = inhibition” value was -7.26% (inactive).
With `CC(=O)OC1CC[C@@]2(C)C3=CC(=O)[C@]4(C)C(CC5OC6(OCC(C)CC6Br)C(C)C54)C3CC[C@H]2C1` (stereo partly specified), the “activity change, negative = inhibition” value is -5.91% (inactive).
`CC(=O)OC1CC[C@@]2(C)C(CC[C@@]3(C)C2CC=C2C4CC(C)(C)CC[C@]4(C(=O)O)CC[C@@]23C)C1(C)C` (stereo partly specified): the “activity change, negative = inhibition” value is -9.74% (inactive).

The values above are taken from PubChem BioAssay (NCATS).
